Active and inactive are the calls of the source.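 Rule for the calls, unless noted: active = inhibition above 20% together with a positive visual image hit; inconclusive = visual image hit but inhibition not above 20%; inactive = no visual image hit.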
Columns and labels:
[1] = inhibitors of TNFa-induced NFkB p65 translocation, primary screen, imaging, HUVEC, MLSMR starter and 10KST1 sets (AID 438); details: HUVEC TNFa-induced p65 nuclear translocation; cell count: measured here: nuclei count (cytotoxicity indicator), at 2.08 µM; inhibition: at 2 µM, stronger effect = higher value, 0% TNFa-plus-vehicle, 100% no-TNFa wells;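 note: compound added about 3h40 before a 20 min TNFalpha stimulation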;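 for inhibition: signal is the nuclear over cytoplasmic p65 intensity ratio per well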
[2] = reduction of polyQ htt aggregates in cells – imaging, exon1htt(103Q)mCFP cells, high-content imaging, primary screen (AID 483;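 active = visual image review flags a hit and inhibition of aggregation exceeds 20%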;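 note: compound exposure lasted 3 days before fixation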;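 for nuclei count: percent of the per-plate median nuclei count of sample wells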); details: exon1htt(103Q)mCFP cell line, aggregate imaging, at 2 µM; inhibition of aggregation: stronger effect = higher value; nuclei count: measured here: cell count, toxicity
[3] = endothelial E-selectin expression blockers – imaging, HUVEC, immunofluorescence, MLSMR starter and 10KST1 sets, primary screen (AID 487;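 active = visually confirmed hit in the image check and inhibition above 20%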;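 for inhibition: signal is fraction of cell area covered by stained E-selectin grains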;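 for nuclei count: 100% = median nuclei count of all wells on the same plate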); details: HUVEC TNFalpha-induced E-selectin immunofluorescence imaging, at 2 µM; inhibition: stronger effect = higher value; nuclei count: measured here: cell number, toxicity
[4] = biological target: Voltage-gated potassium channel subunit beta-2 (Rattus norvegicus) (UniProt P62483); test: inhibitors of rat Kvbeta2 reductase activity – biochemical, NADPH fluorescence, primary screen (AID 622;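 active = fluorescence slope higher than the sample average by over 3 SD, cut at about -0.22 in these data, passing the limit was not always enough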;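 note: slope of raw intensity against log time taken from 70 to 1610 s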); details: recombinant KvBeta, 4-cyanobenzaldehyde reduction, at 10 µM, stronger effect = higher value
[5] = biological target: Voltage-gated potassium channel subunit beta-2 (Rattus norvegicus) (UniProt P62483); test: enhancers of rat Kvbeta2 NADPH turnover – biochemical, NADPH fluorescence, primary screen (AID 623;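 active = NADPH fluorescence slope more negative than the mean of all samples by about 3 SD, 99.7% confidence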;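 note: fluorescence intensity change per second fitted from 20 to 320 s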); details: Recombinant KvBeta, NADPH fluorescence decrease slope, 10 min; at 10 µM; stronger effect = lower value
[6] = biological target: Muscarinic acetylcholine receptor M4 (Homo sapiens) (UniProt P08173); test: M4-linked GIRK flux change, two-sided – cell-based, HEK293 M4/GIRK, thallium flux, BTC-AM, M4 allosteric agonist project, primary screen (AID 625;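 active = fluorescence slope after compound addition differing from the mean of all tested samples at 99.7% confidence, mostly higher but some lower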;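 note: thallium influx through GIRK channels coupled to M4 in HEK293 cells with BTC-AM dye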); details: at 10 µM, actives lie on both sides
[7] = blockers of RIG-like receptor reporter activation – cell-based, Sendai virus stimulus, luciferase, 10K MLSCN set, TLR/RLR signaling modifier project, primary screen (AID 602276;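 active = inhibition at or above 50% at 10 µM; inactive = inhibition below 50%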;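 note: firefly luciferase from ISG56 promoter only with Renilla not read in this screen; 0% = Sendai virus plus DMSO and 100% = medium plus DMSO without virus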); details: HEK293 RL24 IRF3 luciferase reporter, at 10 µM, stronger effect = higher value
[8] = TLR3 IRF3 reporter activation blockers – cell-based, poly I:C stimulus, luciferase, 10K MLSCN set, primary screen (AID 602277;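 active = inhibition of the reporter signal at or above 50%; inactive = inhibition below 50%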); details: HEK293-TLR3 RL24 IRF3 luciferase reporter, at 10 µM, stronger effect = higher value
[9] = biological target: Alpha-2C adrenergic receptor (Homo sapiens) (UniProt P18825); test: compounds altering alpha2C-coupled GIRK flux – cell-based, HEK293 alpha2C/GIRK1/2, thallium flux, primary screen (AID 624;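 active = fluorescence slope after compound addition differing from the mean of all screened samples at 99.7% confidence, in either direction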;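 note: slope of fluorescence ratio to pre-addition baseline per second over 15 to 24 s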); details: thallium flux BTC fluorescence, at 10 µM, actives lie on both sides
[10] = Primary imaging screen for DUSP6 inhibitors that restore phospho-Erk in transfected HeLa cells, chemical complementation (AID 609;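 active = compounds giving at least 50% inhibition in the cell-based MKP-3 phosphatase rescue imaging test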;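 for inhibition: phospho-Erk level distribution per well compared with pooled transfected vehicle control wells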); details: HeLa MKP-3 transfected, phospho-Erk imaging KS statistic, at 10 µM, cells stimulated with TPA for 15 min
[11] = biological target: Dual specificity protein phosphatase 6 (Homo sapiens) (UniProt Q16828); test: as above; details: HeLa MKP-3 transfected, phospho-Erk imaging KS statistic; at 10 µM; stronger effect = higher value; cells stimulated with TPA for 15 min
[12] = measured here: cell density z-score
[13] = measured here: nuclear c-Myc green intensity z-score
[14] = measured here: nuclear pErk red intensity z-score, stronger effect = higher value

Sequence of Alpha-2C adrenergic receptor (Homo sapiens) (P18825 whole entry, looked up): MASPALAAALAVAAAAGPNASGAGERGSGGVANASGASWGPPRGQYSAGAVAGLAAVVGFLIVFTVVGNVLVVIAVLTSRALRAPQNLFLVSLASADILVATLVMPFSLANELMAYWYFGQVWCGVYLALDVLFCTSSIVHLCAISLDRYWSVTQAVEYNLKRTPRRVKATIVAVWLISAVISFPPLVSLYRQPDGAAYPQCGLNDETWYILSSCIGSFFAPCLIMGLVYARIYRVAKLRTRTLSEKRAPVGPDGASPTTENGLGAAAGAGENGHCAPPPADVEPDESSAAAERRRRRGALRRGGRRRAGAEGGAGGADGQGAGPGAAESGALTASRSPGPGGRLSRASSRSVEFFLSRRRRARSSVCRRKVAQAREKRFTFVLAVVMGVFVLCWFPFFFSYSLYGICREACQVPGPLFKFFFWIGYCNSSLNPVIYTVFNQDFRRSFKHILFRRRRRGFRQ
Sequence of Voltage-gated potassium channel subunit beta-2 (Rattus norvegicus) (P62483 whole entry, looked up): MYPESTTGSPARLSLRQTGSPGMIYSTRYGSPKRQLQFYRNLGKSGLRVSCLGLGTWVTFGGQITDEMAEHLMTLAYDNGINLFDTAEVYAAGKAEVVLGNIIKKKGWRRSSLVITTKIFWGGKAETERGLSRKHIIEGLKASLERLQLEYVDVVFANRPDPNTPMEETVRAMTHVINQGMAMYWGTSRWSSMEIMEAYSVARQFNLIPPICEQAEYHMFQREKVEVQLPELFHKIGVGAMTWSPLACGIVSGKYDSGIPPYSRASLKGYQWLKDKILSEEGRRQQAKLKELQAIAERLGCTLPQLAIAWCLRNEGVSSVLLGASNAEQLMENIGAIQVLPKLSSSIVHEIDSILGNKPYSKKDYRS
Sequence of Muscarinic acetylcholine receptor M4 (Homo sapiens) (P08173 whole entry, looked up): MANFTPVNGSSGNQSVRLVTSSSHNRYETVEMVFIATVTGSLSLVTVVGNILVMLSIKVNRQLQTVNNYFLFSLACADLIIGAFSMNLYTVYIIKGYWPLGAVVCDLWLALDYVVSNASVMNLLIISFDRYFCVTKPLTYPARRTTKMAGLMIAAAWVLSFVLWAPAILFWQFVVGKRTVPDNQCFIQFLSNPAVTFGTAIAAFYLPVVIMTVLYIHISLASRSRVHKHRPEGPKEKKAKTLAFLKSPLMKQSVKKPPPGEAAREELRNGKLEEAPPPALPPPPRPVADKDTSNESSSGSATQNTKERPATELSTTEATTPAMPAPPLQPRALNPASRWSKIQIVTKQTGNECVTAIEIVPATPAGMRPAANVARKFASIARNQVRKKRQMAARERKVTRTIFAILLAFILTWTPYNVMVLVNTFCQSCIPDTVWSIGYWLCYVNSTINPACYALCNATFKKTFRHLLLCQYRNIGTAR
Sequence of Dual specificity protein phosphatase 6 (Homo sapiens) (Q16828 whole entry, looked up): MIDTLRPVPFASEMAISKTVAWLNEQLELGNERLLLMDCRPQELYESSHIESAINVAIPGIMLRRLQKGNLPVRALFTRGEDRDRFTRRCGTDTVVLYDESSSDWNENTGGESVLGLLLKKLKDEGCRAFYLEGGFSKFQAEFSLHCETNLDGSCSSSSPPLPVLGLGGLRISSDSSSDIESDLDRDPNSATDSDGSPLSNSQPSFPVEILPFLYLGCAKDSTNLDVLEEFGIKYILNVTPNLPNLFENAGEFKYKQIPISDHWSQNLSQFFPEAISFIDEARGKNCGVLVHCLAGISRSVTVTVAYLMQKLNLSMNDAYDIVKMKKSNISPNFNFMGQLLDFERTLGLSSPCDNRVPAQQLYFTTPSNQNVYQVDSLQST

CC1(C)Cc2noc(N)c2C(C)(C)N1OC(=O)c1ccco1
cell count [1]: 295
inhibition [1]: -6.6% (inactive)
inhibition of aggregation [2]: 21.5% (inactive)
nuclei count [2]: 87.2%
inhibition [3]: -89.1% (inactive)
nuclei count [3]: 88.4%
fluorescence slope [4]: -0.474 (inactive)
NADPH fluorescence slope [5]: 2.9e-05 (inactive)
fluorescence slope [6]: 0.00628 (inactive)
inhibition [7]: 16.2% (inactive)
inhibition [8]: 23.5% (inactive)

O=C(O)C1CC(=O)N(c2ccc(Br)cc2)C1 (stereo not given)
cell count [1]: 375
inhibition [1]: 0.4% (inactive)
inhibition of aggregation [2]: -10.6% (inactive)
nuclei count [2]: 107%
inhibition [3]: -49.6% (inactive)
nuclei count [3]: 117%
fluorescence slope [4]: -0.506 (inactive)
NADPH fluorescence slope [5]: -0.000215 (inactive)
fluorescence slope [6]: 0.00384 (inactive)
inhibition [7]: 2.88% (inactive)
inhibition [8]: 10% (inactive)

CCCCn1nnnc1SCC(=O)Nc1cccc(C)n1
cell count [1]: 554
inhibition [1]: -46.9% (inactive)
inhibition of aggregation [2]: 9% (inactive)
nuclei count [2]: 112%
inhibition [3]: -47.5% (inactive)
nuclei count [3]: 107%
fluorescence slope [4]: -0.329 (inactive)
NADPH fluorescence slope [5]: -3.8e-05 (inactive)
fluorescence slope [6]: 0.00669 (inactive)
inhibition [7]: -10.8% (inactive)
inhibition [8]: -6.38% (inactive)

COc1cccc(-c2cc3nc4c(c(N5CCC6(CC5)OCCO6)n3n2)CCCC4)c1
cell count [1]: 479
inhibition [1]: 10.2% (inactive)
inhibition of aggregation [2]: 18.9% (inactive)
nuclei count [2]: 98.9%
nuclei count [3]: 149%
fluorescence slope [4]: -0.401 (inactive)
NADPH fluorescence slope [5]: 2.4e-05 (inactive)
fluorescence slope [6]: 0.00624 (inactive)
inhibition [7]: -10.9% (inactive)
inhibition [8]: -32.3% (inactive)

CC(C)(C)c1cc(C(=O)O)nn1-c1ccccc1
cell count [1]: 446
inhibition [1]: 2.5% (inactive)
inhibition of aggregation [2]: 2.7% (inactive)
nuclei count [2]: 94.2%
nuclei count [3]: 130%
fluorescence slope [4]: -0.482 (inactive)
NADPH fluorescence slope [5]: -3.8e-05 (inactive)
fluorescence slope [6]: 0.00539 (inactive)
inhibition [7]: 15.1% (inactive)
inhibition [8]: 24.6% (inactive)

N#CCSc1nc2c(c(C3CC=CCC3)c1C#N)CCC2 (stereo not given)
cell count [1]: 436
inhibition [1]: 8% (inactive)
inhibition of aggregation [2]: -9.6% (inactive)
nuclei count [2]: 100%
inhibition [3]: -44.5% (inactive)
nuclei count [3]: 112%
fluorescence slope [4]: -0.552 (inactive)
NADPH fluorescence slope [5]: -1.6e-05 (inactive)
fluorescence slope [6]: 0.00409 (inactive)
inhibition [7]: -0.626% (inactive)
inhibition [8]: 27.7% (inactive)

Cc1cc(C)nc(N2CCC(C(=O)NCc3cccc(C(F)(F)F)c3)CC2)n1
cell count [1]: 441
inhibition [1]: 7.1% (inactive)
inhibition of aggregation [2]: -55.6% (inactive)
nuclei count [2]: 85.9%
inhibition [3]: 45.5% (inactive)
nuclei count [3]: 85.1%
fluorescence slope [4]: -0.227 (inactive)
NADPH fluorescence slope [5]: -4.8e-06 (inactive)
fluorescence slope [6]: 0.00567 (inactive)
inhibition [7]: 11.9% (inactive)
inhibition [8]: 14% (inactive)

C[C@H](NC(=O)Nc1ccccc1F)C(=O)O
cell count [1]: 294
inhibition [1]: -8.5% (inactive)
inhibition of aggregation [2]: 4.9% (inactive)
nuclei count [2]: 86%
inhibition [3]: -78.4% (inactive)
nuclei count [3]: 138%
fluorescence slope [4]: -0.602 (inactive)
NADPH fluorescence slope [5]: 5.1e-05 (inactive)
fluorescence slope [6]: 0.00462 (inactive)
inhibition [7]: 14.6% (inactive)
inhibition [8]: 24.2% (inactive)

COc1cccc(C(=O)Nc2cnc(NC(=O)c3ccco3)cc2C)c1
cell count [1]: 463
inhibition [1]: 12.5% (inactive)
inhibition of aggregation [2]: -2.9% (inactive)
nuclei count [2]: 98.1%
nuclei count [3]: 119%
fluorescence slope [4]: -0.567 (inactive)
NADPH fluorescence slope [5]: -5.3e-05 (inactive)
fluorescence slope [6]: 0.00623 (inactive)
inhibition [7]: 5.68% (inactive)
inhibition [8]: -23.5% (inactive)

CCOC(=O)c1ccc(COC(=O)CCc2nc3ccccc3[nH]c2=O)o1
cell count [1]: 410
inhibition [1]: 10.6% (inactive)
inhibition of aggregation [2]: -18.4% (inactive)
nuclei count [2]: 108%
nuclei count [3]: 147%
fluorescence slope [4]: -0.546 (inactive)
NADPH fluorescence slope [5]: 1.7e-05 (inactive)
fluorescence slope [6]: 0.00556 (inactive)
inhibition [7]: 15.9% (inactive)
inhibition [8]: 18.3% (inactive)

COc1cccc(-c2cc(C(=O)Nc3cc(OC)c(OC)c(OC)c3)no2)c1
cell count [1]: 461
inhibition [1]: -4.5% (inactive)
inhibition of aggregation [2]: 1.1% (inactive)
nuclei count [2]: 55.1%
inhibition [3]: -12.3% (inactive)
nuclei count [3]: 97.2%
fluorescence slope [4]: -0.511 (inactive)
NADPH fluorescence slope [5]: -4.5e-05 (inactive)
slope [9]: 0.00712 (inactive)
inhibition [8]: -2.13% (inactive)

COc1cc(Cn2c(C(=O)O)cc3sccc32)cc(OC)c1OC
cell count [1]: 434
inhibition [1]: 8.6% (inactive)
inhibition of aggregation [2]: 2.5% (inactive)
nuclei count [2]: 98.8%
nuclei count [3]: 140%
fluorescence slope [4]: -0.562 (inactive)
NADPH fluorescence slope [5]: -0.000122 (inactive)
fluorescence slope [6]: 0.00343 (inactive)
inhibition [7]: 14.9% (inactive)
inhibition [8]: 20.9% (inactive)

Cc1cc(NC(=O)COc2ncnc3sc(C)c(C)c23)no1
cell count [1]: 418
inhibition [1]: 1.3% (inactive)
inhibition of aggregation [2]: -2.1% (inactive)
nuclei count [2]: 100%
nuclei count [3]: 153%
fluorescence slope [4]: -0.568 (inactive)
NADPH fluorescence slope [5]: -2.9e-05 (inactive)
fluorescence slope [6]: 0.00692 (inactive)
inhibition [7]: 21% (inactive)
inhibition [8]: 21.4% (inactive)

CCNc1nc(N2CCCCC2)nc(-n2nnc(C(=O)OCC)c2C)n1
cell count [1]: 550
inhibition [1]: -5.3% (inactive)
inhibition of aggregation [2]: 1.6% (inactive)
nuclei count [2]: 92.5%
inhibition [3]: 27.7% (inactive)
nuclei count [3]: 66.8%
fluorescence slope [4]: -0.613 (inactive)
NADPH fluorescence slope [5]: -6.3e-05 (inactive)
fluorescence slope [6]: 0.00368 (inactive)
inhibition [7]: -2.26% (inactive)
inhibition [8]: 4.91% (inactive)

O=C(O)c1cc2c([nH]c1=O)CCCC2
cell count [1]: 661
inhibition [1]: -18.4% (inactive)
inhibition of aggregation [2]: 24.5% (inactive)
nuclei count [2]: 96.3%
inhibition [3]: -0.2% (inactive)
nuclei count [3]: 100%
fluorescence slope [4]: -0.585 (inactive)
NADPH fluorescence slope [5]: 2.3e-05 (inactive)
fluorescence slope [6]: 0.00466 (inactive)
inhibition [7]: 13.7% (inactive)
inhibition [8]: 24.4% (inactive)

Cc1cnc(C(=O)NCCc2ccc(S(=O)(=O)NC(=O)NC3CCCCC3)cc2)cn1
cell count [1]: 609
inhibition [1]: 0.1% (inactive)
inhibition [3]: -102% (inactive)
nuclei count [3]: 134%
z-score [10, 12]: -0.283
z-score [10, 13]: 0.557
z-score [10, 14]: -0.42
inhibition [11]: 12.4% (inactive)
fluorescence slope [4]: -0.474 (inactive)
NADPH fluorescence slope [5]: 8e-06 (inactive)
slope [9]: 0.0053 (inactive)
inhibition [7]: 12.9% (inactive)
inhibition [8]: 21.2% (inactive)

O=C(O)CC(C(=O)OCCOc1ccccc1)N1CCOCC1 (stereo not given)
cell count [1]: 504
inhibition [1]: 6.4% (inactive)
inhibition [3]: -77.1% (inactive)
nuclei count [3]: 109%

COC(=O)c1c(C(=O)OC)n(CCCN)c2ccc(C)cc12
cell count [1]: 434
inhibition [1]: 10.9% (inactive)
inhibition of aggregation [2]: 1.8% (inactive)
nuclei count [2]: 100%
nuclei count [3]: 152%
fluorescence slope [4]: -0.495 (inactive)
NADPH fluorescence slope [5]: -7.5e-06 (inactive)
fluorescence slope [6]: 0.00606 (inactive)
inhibition [7]: 20.6% (inactive)
inhibition [8]: 34% (inactive)

COc1ccc2cc([C@H](C)C(=O)O)ccc2c1
cell count [1]: 649
inhibition [1]: -0.4% (inactive)
inhibition [3]: -51.6% (inactive)
nuclei count [3]: 120%
z-score [10, 12]: -0.246
z-score [10, 13]: 0.258
z-score [10, 14]: 0.308
inhibition [11]: 5.42% (inactive)
fluorescence slope [4]: -0.491 (inactive)
NADPH fluorescence slope [5]: -6.7e-05 (inactive)
slope [9]: 0.00486 (inactive)
inhibition [7]: 13.2% (inactive)
inhibition [8]: 30.5% (inactive)

CC(C)OC(=O)CSc1nnc(Cc2ccccc2)n1Cc1ccco1
cell count [1]: 726
inhibition [1]: 28.5% (active)
inhibition of aggregation [2]: -13% (inactive)
nuclei count [2]: 106%
inhibition [3]: 44% (inactive)
nuclei count [3]: 100%
fluorescence slope [4]: -0.419 (inactive)
NADPH fluorescence slope [5]: -2.4e-05 (inactive)
fluorescence slope [6]: 0.0048 (inactive)
inhibition [7]: 10.9% (inactive)
inhibition [8]: 6.75% (inactive)

CCOc1ccc(CCNC(=O)CCc2nc(-c3ccc(OC)cc3)no2)cc1OCC
cell count [1]: 322
inhibition [1]: -3.5% (inactive)
inhibition of aggregation [2]: 1.2% (inactive)
nuclei count [2]: 87.7%
inhibition [3]: -64.9% (inactive)
nuclei count [3]: 146%
fluorescence slope [4]: -0.529 (inactive)
NADPH fluorescence slope [5]: 3.2e-05 (inactive)
fluorescence slope [6]: 0.00633 (inactive)
inhibition [7]: 12.2% (inactive)
inhibition [8]: 12.3% (inactive)

From PubChem BioAssay
